In the library only some 3.8% were active in any assay of this set; here they are far more common.
proKLK7 act: proKLK7 (human) activation, primary screen; P49862; 370,000 tested, 0.9% active; AID 652039; purified proKLK7, EDANS-DABCYL substrate fluorescence; 100% is mature enzyme control, 0% vehicle; activation, % at 7 µM;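 active = activation above the mean of all tested compounds plus 3 SD, computed per campaign excluding outliers beyond control limits, cut at about 13% in these data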
Target sequence (P49862 whole entry, looked up): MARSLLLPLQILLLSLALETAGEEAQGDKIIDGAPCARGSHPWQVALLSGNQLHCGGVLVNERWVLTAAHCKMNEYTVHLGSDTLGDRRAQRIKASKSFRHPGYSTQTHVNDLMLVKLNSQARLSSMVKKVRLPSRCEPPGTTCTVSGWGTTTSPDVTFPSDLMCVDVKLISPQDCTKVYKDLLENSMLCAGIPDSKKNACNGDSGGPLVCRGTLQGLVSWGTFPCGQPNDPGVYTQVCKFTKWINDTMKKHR
ADAM10 inh: ADAM10 inhibition, QFRET primary screen. recombinant ADAM10, EDANS/DABCYL FRET peptide cleavage, 3 h. 370,000 tested, 0.62% active. inhibition, % at 7 µM. AID 720582. O14672;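 active = inhibition above a per-campaign cutoff equal to the mean of compounds falling between control-based bounds plus 3 SD, cut at about 20% in these data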
Ecoli rRNA inh: inhibitors of bacterial rRNA selective over humanized ribosomes. GFP signal change (wild-type ribosome), % (concentration not given with the values). 350,000 tested, 1.6% active. AID 720706. E. coli WT GFP vs humanized-ribosome RFP mutants, fluorescence, 24 h; active compounds read low; DMSO median 0, no signal -100;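 active = significant combined selectivity score with lowered wild-type GFP, culture density cut under 30%, mutant RFP and density less affected; inactive = any of these conditions unmet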
ADAM17 inh: ADAM17 inhibition, QFRET primary screen; inhibition, % at 6.95 µM; recombinant ADAM17, EDANS/DABCYL FRET peptide cleavage; 370,000 tested, 0.83% active; P78536;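 active = inhibition above the mean of compounds lying between control limits plus 3 SD, set per campaign, cut at about 8.5% in these data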
FGF22 binding: binders of recombinant human FGF22 by thermal shift | SYPRO orange fluorescence; percent of sucrose octasulfate shift, DMSO zero | activity (Tm shift, normalised), % at 9.99 µM | 340,000 tested, 1.5% active;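 active = mean Tm shift, scaled 0 neutral to 100 positive control, at about 1.3% or above, every replicate too, limit read from the data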
Target sequence (Q9HCT0 whole entry, looked up): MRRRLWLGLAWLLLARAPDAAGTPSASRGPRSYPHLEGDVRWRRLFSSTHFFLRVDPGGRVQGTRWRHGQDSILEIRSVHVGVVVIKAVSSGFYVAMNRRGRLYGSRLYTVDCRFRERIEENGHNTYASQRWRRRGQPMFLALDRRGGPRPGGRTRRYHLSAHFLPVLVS
Large screens that a line does not name were inactive.

O=[N+]([O-])c1ccc(NC(=S)NCc2ccncc2)cc1	Ecoli rRNA inh -28
CCC(=O)N1C[C@@H](C)[C@H](OC)CN(C)C(=O)c2ccc(NC(=O)C3CCOCC3)cc2OC[C@H]1C	none (no result: proKLK7 act, ADAM10 inh, ADAM17 inh, FGF22 binding)
N#CC(=Cc1ccncc1)c1ccccc1	none
CCOC(=O)c1c(C)[nH]c(N=Nc2cccc(OC)c2)c1C	none
CCOC(=O)c1c[nH]c2ccc3ccccc3c2c1=O	none
CCN(Cc1ccccc1)S(=O)(=O)c1ccc2c(c1)NC(=O)CS2	Ecoli rRNA inh -35.4
N#CC1CN(C(c2ccccc2)c2ccccc2)C1	none
C/C=C/c1ccc2c(c1)O[C@@H](CN(C)CC1CC1)[C@@H](C)CN([C@H](C)CO)S2(=O)=O	none (no result: proKLK7 act, ADAM10 inh, ADAM17 inh, FGF22 binding)
CN(CCCC(=O)O)c1ccc(N=Nc2ccc([N+](=O)[O-])cc2)cc1	Ecoli rRNA inh -30.7
COc1ccc(/C=C2\SC(N)=NC2=O)cc1Br	none
COC(=O)c1cc(NC(=O)c2cc3ccccc3o2)cc(C(=O)OC)c1	Ecoli rRNA inh -22.7
CCOC(=O)c1c(C)[nH]c(C(=O)COC(=O)COc2ccc(OC)cc2)c1C	FGF22 binding 44
CCn1c2ccccc2c2cc(/C=N/n3c(-c4cc(C)[nH]n4)n[nH]c3=S)ccc21	Ecoli rRNA inh -31
O=C(NCC[C@H]1CC[C@H](NS(=O)(=O)c2ccc(F)cc2)[C@@H](CO)O1)Nc1ccc(F)cc1	none (no result: proKLK7 act, ADAM10 inh, ADAM17 inh)
CCC(CC)=NNc1ccc([N+](=O)[O-])cc1[N+](=O)[O-]	FGF22 binding 43
Cc1ccccc1S(=O)(=O)N1CCCCN2[C@H](CO)[C@@H](c3ccc(-c4ccccc4)cc3)[C@H]2C1	none (no result: proKLK7 act, ADAM10 inh, Ecoli rRNA inh, ADAM17 inh)
C[C@H](O)[C@@H]1CN2CCc3c([nH]c4ccccc34)[C@@H]2C[C@@H]1N(C)C(=O)Nc1cccc2ccccc12	none
CC(=O)Nc1ccc(N2CCOCC2)c(Cl)c1	none
CN(Cc1ccccc1)S(=O)(=O)c1ccc2c(c1)NC(=O)CC(=O)N2	none (no result: Ecoli rRNA inh, FGF22 binding)
CN1CCC=C(C(=O)N2c3ccccc3Sc3ccc(Cl)cc32)C1	Ecoli rRNA inh -22.0
CCN1c2ccccc2-c2nc3ccccc3n2C1c1cccnc1 (centres undefined)	none (no result: Ecoli rRNA inh, FGF22 binding)
CCOc1cc(C)cc2oc(=O)cc(-c3ccccc3)c12	Ecoli rRNA inh -36
Cc1ccc(Nc2nc(=O)c3cccnc3s2)c(Br)c1	Ecoli rRNA inh -21.7
CCn1c2ccccc2c2cc(/C=N/n3cn[nH]c3=S)ccc21	none (no result: Ecoli rRNA inh, FGF22 binding)
Cc1ccc(NC(=O)Nc2cccc([N+](=O)[O-])c2)nc1	FGF22 binding 43.0
CC(C)Cc1ccc(/C=C/C(=O)N2CCCCC2)cc1	none
CC(=O)c1c(C)[nH]c(C(=O)COC(=O)COc2ccccc2)c1C	none
C[C@H](CO)N1C[C@H](C)[C@@H](CN(C)Cc2ccc(Oc3ccccc3)cc2)Oc2c(NC(=O)C3CC3)cccc2C1=O	ADAM10 inh 22.4
O=C(COc1ccc(Cl)cc1)Nc1nnc(-c2ccco2)o1	Ecoli rRNA inh -34.9
O=C(C[C@@H]1C[C@H]2c3cc(NC(=O)Nc4ccccc4F)ccc3O[C@H]2[C@@H](CO)O1)NCc1ccc2c(c1)OCO2	none (no result: proKLK7 act, ADAM10 inh, ADAM17 inh, FGF22 binding)
O=S(=O)(N[C@H]1CC[C@H](CCn2cc(C3(O)CCCC3)nn2)O[C@@H]1CO)c1ccccc1	none (no result: proKLK7 act, ADAM10 inh, ADAM17 inh)
O=C(CSc1nnc(-c2ccccc2O)n1-c1ccccc1)Nc1cccc(C(=O)O)c1	FGF22 binding 43
C[C@@H]1CN([C@@H](C)CO)S(=O)(=O)c2ccc(C#CC3CC3)cc2O[C@@H]1CN(C)Cc1cncnc1	none (no result: proKLK7 act, ADAM10 inh, ADAM17 inh, FGF22 binding)
CC(C)N(C(=O)[C@H]1CC(CC(=O)NCc2ccco2)C(=O)N2CCc3c([nH]c4ccccc34)[C@]12C)C(C)C (some centres undefined)	none
Cc1ccc(C)c(-n2c(SCC(=O)N3CCC(C(=O)O)CC3)nnc2-c2cccc(Cl)c2)c1	FGF22 binding 44.0
Cc1ccc(S(=O)(=O)/N=C(/Nc2ccccc2C)c2ccccc2)cc1	Ecoli rRNA inh -23
CCOCCCNCc1cn(-c2ccc(F)cc2F)nc1-c1ccccc1C	FGF22 binding 43.1 (no result: Ecoli rRNA inh)
Cc1ccc(-c2nnc(Nc3ccc(OCC(N)=O)cc3)c3ccccc23)cc1S(N)(=O)=O	none
CC1C(=O)OC(c2ccc(Br)cc2)C(C)(C)C1=O (centres undefined)	Ecoli rRNA inh -42.6
CC(=O)Nc1cccc(NC(=O)CSc2ncc(C(=O)Nc3ccc(F)cc3)c(=O)n2C)c1	none
CCN(CCn1cccn1)C(=O)CC1C(=O)NCCN1Cc1ccc(OC)c(OC)c1 (centres undefined)	none
S=c1[nH]nc(-c2cc(-c3ccccc3)n[nH]2)n1/N=C/c1cccc(Cl)c1	Ecoli rRNA inh -16.7
C[C@@H]1CN([C@H](C)CO)C(=O)c2cc(NS(=O)(=O)c3cn(C)cn3)ccc2O[C@@H]1CN(C)Cc1ccccc1	none (no result: proKLK7 act, ADAM10 inh, ADAM17 inh)
c1ccc(CSc2nccc(-c3ccco3)n2)cc1	Ecoli rRNA inh -36.2
CC[C@]12c3[nH]c4cc(-c5ccco5)ccc4c3CCN1C(=O)[C@@H](CC(=O)NC(C)(C)C)C[C@@H]2C(=O)N1CCN(C(=O)c2ccco2)CC1	proKLK7 act 116
C=CCn1c(SCC(=O)c2ccc(O)c(O)c2)nnc1-c1cccc(C)c1	Ecoli rRNA inh -26.9
CC(=O)N1CC2(C1)[C@@H](c1ccc(-c3ccccc3C)cc1)[C@H](CO)N2C(C)=O	none (no result: proKLK7 act, ADAM10 inh, ADAM17 inh, FGF22 binding)
CCNC(=O)c1cc2c(c(-c3cccc(-c4ccncc4)c3)n1)[C@H](CCO)N(S(=O)(=O)CC)C2	none (no result: proKLK7 act, ADAM10 inh, ADAM17 inh)
O=C(N/C=C/n1cnc2cc(C(F)(F)F)ccc21)c1ccccc1F	FGF22 binding 44.3
COc1ccc(NC2=C(C(C)=O)C(c3ccccc3)C(C(C)=O)C(C)(O)C2)cc1 (centres undefined)	Ecoli rRNA inh -26.6
CC1=C(C(=O)OCc2ccccc2)C(c2ccc(C#N)cc2)NC(=O)N1CCCC(=O)O (centres undefined)	Ecoli rRNA inh -17
O=C(N/N=C/c1cccnc1)c1ccc(S(=O)(=O)N2CCCCCC2)cc1	none
C[C@@H]1CN([C@@H](C)CO)C(=O)c2ccccc2-c2ccccc2CO[C@@H]1CN(C)Cc1ccc2c(c1)OCO2	none (no result: proKLK7 act, ADAM10 inh, ADAM17 inh)
CC(C)NC(=O)N1C[C@@H]2C(c3ccc(Br)cc3)[C@H](C1)N2CC(F)(F)F (some centres undefined)	none (no result: proKLK7 act, ADAM10 inh, ADAM17 inh, FGF22 binding)
O/N=C(/c1ccccc1)c1cc2cc(Br)cc(Br)c2o1	Ecoli rRNA inh -22.9
CCOc1ccc(NC(=S)N2CCC(C(=O)c3ccc(OC)cc3)CC2)cc1	Ecoli rRNA inh -13.5
C[C@@H]1CCCCO[C@@H](CN(C)C(=O)Nc2ccc(C(F)(F)F)cc2)[C@@H](C)CN([C@H](C)CO)C(=O)c2cc(NC(=O)c3ccncc3)ccc2O1	none (no result: proKLK7 act, ADAM10 inh, ADAM17 inh)
O=[N+]([O-])c1ccccc1/C=C/C=N/n1c(-c2ccccc2F)n[nH]c1=S	Ecoli rRNA inh -21.4
O=C(CC1SC(=Nc2cccc3ccccc23)N(Cc2ccccn2)C1=O)Nc1ccccc1Br (centres undefined)	none
CC1(C)CC2CC(C)(CN2S(=O)(=O)c2ccc(C(=O)Nc3cc(S(=O)(=O)N4CCOCC4)ccc3Cl)cc2)C1 (centres undefined)	none (no result: Ecoli rRNA inh, FGF22 binding)
CC(=O)c1cnn(-c2c(Cl)cc(Cl)cc2Cl)c1C	Ecoli rRNA inh -22
